# In PubChem BioAssay (NCATS):
# Unmarked numbers belong to inactive results. The source made the active and inactive calls. Calls come from the whole dose curve; as a rule, active = well fitted inhibition curve with a large enough effect; inconclusive = small, poorly fitted or top-dose-only effect; inactive = flat fitted curve, though single readings scatter. Where a SMILES comes first, the peptide text is derived from it. [ ]: non-standard residue; d: D form. Ala(indol-2-yl) = N[C@@H](Cc1cc2ccccc2[nH]1)C(=O)O; Aib = CC(C)(N)C(=O)O
# Biological target: Luciferin 4-monooxygenase (Photinus pyralis) (UniProt P08659)
# Test: Primary firefly luciferase (FLuc) qHTS assay for identification of artifact compounds. (AID 1845220); note: nearly all actives have a fitted effect of over 60% in size;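 for activity change, negative = inhibition: plate controls were DMSO vehicle for no effect and no enzyme for full effect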
# Details: purified firefly luciferase, luminescence, 5 min; series mostly up to 54.1 µM; activity change, negative = inhibition: at the top concentration
# In short: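 Compounds sat 15 min at room temperature with 10 uM luciferin and 10 uM ATP (pH 7.6 Tris acetate). Firefly luciferase (10 nM final) was then added, and luminescence was read 5 min later. Data normalized to no-enzyme and DMSO controls were Hill-fitted.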
Structure (SMILES),"activity change, negative = inhibition",outcome
CCC(C)/C=C(C)/C=C/C1=CC2=C(Cl)C(=O)C(C)(OC(C)=O)C(=O)C2=CO1 (configuration not stated),-25.3%,–
COC1CC(O[C@H]2CC[C@]3(C)C4CC[C@]5(C)[C@@H](C6=CC(=O)OC6)[C@@H](OC(C)=O)C[C@]5(O)C4CC[C@@H]3C2)OC(C)C1O (some centres not stated),-2.5% [at 25.7 µM],–
C[C@H]1O[C@@H](O[C@H]2CC[C@]3(C=O)C4CC[C@]5(C)[C@@H](C6=CC(=O)OC6)CC[C@]5(O)[C@@H]4CC[C@]3(O)C2)C[C@@H](O)[C@@H]1O (some centres not stated),-7.5% [at 25.7 µM],–
CC1=CC2OC3[C@H](O)C[C@@](C)([C@]34CO4)[C@@]2(CO)[C@H](O)C1=O (some centres not stated),–,inactive
C=C1[C@@H](C)[C@H]2[C@H](Cc3ccccc3)NC(=O)[C@]23OC(=O)/C=C/C(=O)CCC[C@@H](C)C/C=C/[C@H]3[C@@H]1O,-1.8%,–
COC1CC(O[C@H]2CC[C@@]3(C)C(CCC4C3CC[C@]3(C)[C@@H](C5=CC(=O)OC5)CC[C@]43O)C2)OC(C)C1O (some centres not stated),-12.8% [at 25.7 µM],–
CC(C)(C)[C@]1(O)C[C@@H]2OC(=O)C[C@@]23C(=O)O[C@@H]2OC(=O)[C@@H](O)[C@]213,-2.37%,–
C[C@H]1C/C=C/[C@H]2[C@@H]3O[C@]3(C)[C@@H](C)[C@H]3[C@H](Cc4ccccc4)NC(=O)[C@]32OC(=O)O/C=C/[C@@](C)(O)C1=O,–,inactive [at 25.7 µM]
CNC(=O)c1cc(C#N)cc(C)c1NC(=O)c1cc(Br)nn1-c1ncccc1Cl,-2.98%,–
OCc1nnc2n1-c1ccc(Cl)cc1C(c1ccccc1Cl)=NC2,3.98%,–
CN[C@@H]1C[C@H]2O[C@@](C)([C@@H]1OC)n1c3ccccc3c3c4c(c5c6ccccc6n2c5c31)C(=O)NC4,2.66%,–
COC1CC(O[C@H]2CC[C@]3(C=O)C4CC[C@]5(C)[C@@H](C6=CC(=O)OC6)CC[C@]5(O)[C@@H]4CC[C@@H]3C2)OC(C)C1O[C@@H]1O[C@H](CO)[C@@H](O[C@@H]2O[C@H](CO)[C@@H](O)[C@H](O)[C@H]2O)[C@H](O)[C@H]1O (some centres not stated),0.154% [at 11.6 µM],–
CC[C@@H]1C[C@H]2CC[C@H](O2)[C@H](C)C(=O)O[C@@H](C)C[C@@H]2CC[C@@H](O2)[C@@H](C)C(=O)O[C@H](CC)C[C@H]2CC[C@H](O2)[C@H](C)C(=O)O[C@@H](C)C[C@@H]2CC[C@@H](O2)[C@@H](C)C(=O)O1,–,inactive [at 25.7 µM]
CO[C@@H]1C[C@H](O[C@H]2CC[C@@]3(C)C(CCC4C3CC[C@]3(C)[C@@H](C5=CC(=O)OC5)[C@@H](OC(C)=O)CC43O)C2)O[C@H](C)[C@@H]1O[C@H]1O[C@H](CO[C@@H]2O[C@H](CO)[C@@H](O)[C@H](O)[C@H]2O)[C@@H](O)[C@H](O)[C@H]1O (some centres not stated),-3.37% [at 11.6 µM],–
CC(=O)O[C@@H]1[C@@H](O)[C@H]2O[C@@H]3C=C(C)[C@@H](O)C[C@]3(CO)[C@]1(C)[C@]21CO1,–,inactive
CO[C@H]1C[C@H](O[C@H]2CC[C@@]3(C)C(=CCC4C3CC[C@]3(C)[C@@H](C5=CC(=O)OC5)CC[C@]43O)C2)O[C@@H](C)[C@@H]1O[C@@H]1O[C@H](CO[C@@H]2O[C@H](CO)[C@@H](O)[C@H](O)[C@H]2O)[C@@H](O)[C@H](O)[C@H]1O (some centres not stated),0.797% [at 11.6 µM],–
C=C1[C@@H](C)[C@H]2[C@H](Cc3ccccc3)NC(=O)[C@]23[C@H](OC(C)=O)/C=C/[C@](C)(O)C(=O)[C@@H](C)C/C=C/[C@H]3[C@@H]1O,0.414%,–
c1cncc(OC[C@@H]2CCN2)c1,2.01%,–
CC(=O)OC[C@]12C[C@H](OC(=O)CC(C)C)C(C)=C[C@H]1O[C@@H]1[C@H](O)C[C@@]2(C)[C@]12CO2,–,inactive [at 25.7 µM]

Structure (SMILES),"activity change, negative = inhibition",outcome
CNc1ccc2oc(C[C@H]3O[C@@]4(CC[C@H]3C)O[C@H](C(C)C(=O)c3ccc[nH]3)[C@H](C)C[C@H]4C)nc2c1C(=O)O (some centres not stated),–,inactive
C[N@@+]1(CC2CC2)CC[C@]23c4c5ccc(O)c4O[C@H]2C(=O)CC[C@@]3(O)[C@H]1C5,0.939%,–
COc1ccc2c3c([nH]c2c1)C(C=C(C)C)N1C(=O)C2CCCN2C(=O)C1C3 (configuration not stated),-1.22%,–
CC(=O)OC[C@]12C[C@H](OC(=O)CC(C)C)C(C)=C[C@H]1O[C@@H]1[C@H](O)[C@@H](O)[C@@]2(C)[C@]12CO2,0.838% [at 25.7 µM],–
CC(C)(NC(=O)[C@@H](N)Cc1ccc(O)cc1)C(=O)N[C@@H](Cc1cc2ccccc2[nH]1)C(=O)N[C@@H](Cc1ccccc1)C(=O)O (H-Y[Aib][Ala(indol-2-yl)]F-OH),1.26% [at 11.6 µM],–
C[C@]12CC[C@H](O)C[C@H]1CC[C@@H]1[C@@H]2[C@H](O)C(=O)[C@]2(C)[C@@H](c3ccc(=O)oc3)CC[C@]12O,2.73%,–
CC[C@H]1C2CC3[C@@H]4N(C)c5ccccc5[C@]45C[C@@H]([C@H]2[C@H]5O)N3[C@@H]1O,-5.94%,–
CC(=O)OC[C@]12C[C@H](OC(=O)CC(C)C)C(C)=C[C@H]1O[C@@H]1[C@H](O)[C@@H](OC(C)=O)[C@@]2(C)[C@@]12CO2,–,inactive [at 25.7 µM]
CC1=C[C@H]2O[C@@H]3C[C@H]4OC(=O)/C=C/C=C/C(=O)OCC/C(C)=C/C(=O)OC[C@@]2(CC1)[C@]4(C)[C@]31CO1,–,inactive [at 25.7 µM]
CC1CCCC(=O)CCC/C=C/c2cc(O)cc(O)c2C(=O)O1 (configuration not stated),-1.85%,–
O=C(OC[C@H]1O[C@@H](Oc2ccc(O)cc2CO)[C@H](O)[C@@H](O)[C@@H]1O)c1ccccc1,1.04% [at 25.7 µM],–
CC[C@@]1(O)C(=O)OCc2c1cc1n(c2=O)Cc2cc3c(OC)cccc3nc2-1,-5.95%,–
CC(=O)OC[C@]12C[C@H](O)C(C)=C[C@H]1O[C@@H]1[C@H](O)[C@@H](O)[C@@]2(C)[C@]12CO2,–,inactive
CC[C@H]1C[C@@H]2CC[C@@H](O2)[C@@H](C)C(=O)O[C@H](CC)C[C@H]2CC[C@H](O2)[C@H](C)C(=O)O[C@@H](C)C[C@@H]2CC[C@@H](O2)[C@@H](C)C(=O)O[C@H](CC)C[C@H]2CC[C@H](O2)[C@H](C)C(=O)O1,1.12% [at 25.7 µM],–
CC(=O)OC[C@]12C[C@H](O)C(C)=C[C@H]1O[C@@H]1[C@H](O)[C@@H](OC(C)=O)[C@@]2(C)[C@]12CO2,–,inactive
C[C@H]1O[C@@H](n2cnc3c(N)ncnc32)C[C@@H]1O,0.0832%,–
CO[C@H]1[C@@H](O)[C@@H](C)O[C@@H](O[C@@H]2C=C3C(OC(C)=O)CC4(O)C(CC[C@]5(C)[C@@H](C6=CC(=O)OC6)CC[C@]45O)[C@@]3(C)CC2)[C@@H]1O (some centres not stated),–,inactive [at 25.7 µM]
CN(C)c1cc2c(cc1Sc1nc3c(N)nccc3n1CCNCC(C)(C)C)OCO2,1.34%,–
